About 7,900 targets were measured; listed, in parts, are those with a hit and a random draw of the rest. About 0.6% of all pairs of compound and target were hits. Unmarked numbers belong to inactive results.
Columns and labels:
Test in all cases: log2 fold change, soluble protein after heating vs DMSO (PISA); higher = thermal stabilisation; K562 cells, 10 uM, 30 min; active = over 0.2 and 3.5 SD of the protein, either way, in both replicates (recomputed)
IRAK-1-4 Inhibitor I = compound: C1COCCN1CCN2C3=CC=CC=C3N=C2NC(=O)C4=CC(=CC=C4)[N+](=O)[O-] [IRAK-1-4 Inhibitor I]
How it was run: (§1)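 Values are thermal stability changes relative to control samples and are taken from duplicates. They are stated as log2 fold changes. Before quantification by TMTpro 16plex LC-MS/MS with equalised channel sums, K562 cells at 2×10^6 cells/mL were treated with 10 μM compound for 30 min, heated in aliquots for 3 min across 48°C-58°C, pooled, extracted in PBS with 0.5% NP-40 at 4°C, and centrifuged at 21,000xg for 90 min to give the soluble supernatant.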

ibrutinib = compound: C=CC(=O)N1CCC[C@@H](n2nc(-c3ccc(Oc4ccccc4)cc3)c3c(N)ncnc32)C1 [ibrutinib]
How it was run: as §1

[1] = compound: CC(=O)c1cnc2ccc(-c3cc(Cl)c(O)c(Cl)c3)nc2c1N[C@H]1CC[C@H](CN(C)C)CC1
How it was run: as §1

ralimetinib = compound: CC(C)(C)Cn1c(N)nc2ccc(-c3[nH]c(C(C)(C)C)nc3-c3ccc(F)cc3)nc21 [ralimetinib]
How it was run: as §1

[2] = compound: CC(C)(O)CC(=O)NCCn1ccc2ncnc(Nc3ccc(Oc4cccc(C(F)(F)F)c4)c(Cl)c3)c21
How it was run: as §1

[3] = compound: CC(C)C1=C2N=C(C=C(N2N=C1)NCC3=CC=CC=C3)NCCCCCCN
How it was run: as §1

[4] = compound: CC(C)C[C@@H](C=O)NC(=O)[C@H](CC(C)C)NC(=O)[C@H](CC(C)C)NC(=O)OCc1ccccc1
How it was run: as §1

pinometostat = compound: CC(C)N(C[C@H]1O[C@@H](n2cnc3c(N)ncnc32)[C@H](O)[C@@H]1O)[C@H]1C[C@@H](CCc2nc3cc(C(C)(C)C)ccc3[nH]2)C1 [pinometostat]
How it was run: as §1

[5] = compound: CC1=C(C(CC(=O)N1)C2=CC=C(C=C2)C(F)(F)F)C(=O)NC3=C(C=C4C(=C3)C=NN4)F
How it was run: as §1

[6] = compound: CC1=C(C2=C(C=C1)C(=O)C3=CC=CC=C3N2CCCN)C
How it was run: as §1

UniProt O14880, sequence (O14880 whole entry, looked up): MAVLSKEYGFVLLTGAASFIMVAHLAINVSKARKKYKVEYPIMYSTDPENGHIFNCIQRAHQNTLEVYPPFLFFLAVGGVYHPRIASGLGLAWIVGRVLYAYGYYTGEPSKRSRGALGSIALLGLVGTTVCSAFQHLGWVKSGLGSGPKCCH
UniProt Q9UHB6, sequence (Q9UHB6 whole entry, looked up): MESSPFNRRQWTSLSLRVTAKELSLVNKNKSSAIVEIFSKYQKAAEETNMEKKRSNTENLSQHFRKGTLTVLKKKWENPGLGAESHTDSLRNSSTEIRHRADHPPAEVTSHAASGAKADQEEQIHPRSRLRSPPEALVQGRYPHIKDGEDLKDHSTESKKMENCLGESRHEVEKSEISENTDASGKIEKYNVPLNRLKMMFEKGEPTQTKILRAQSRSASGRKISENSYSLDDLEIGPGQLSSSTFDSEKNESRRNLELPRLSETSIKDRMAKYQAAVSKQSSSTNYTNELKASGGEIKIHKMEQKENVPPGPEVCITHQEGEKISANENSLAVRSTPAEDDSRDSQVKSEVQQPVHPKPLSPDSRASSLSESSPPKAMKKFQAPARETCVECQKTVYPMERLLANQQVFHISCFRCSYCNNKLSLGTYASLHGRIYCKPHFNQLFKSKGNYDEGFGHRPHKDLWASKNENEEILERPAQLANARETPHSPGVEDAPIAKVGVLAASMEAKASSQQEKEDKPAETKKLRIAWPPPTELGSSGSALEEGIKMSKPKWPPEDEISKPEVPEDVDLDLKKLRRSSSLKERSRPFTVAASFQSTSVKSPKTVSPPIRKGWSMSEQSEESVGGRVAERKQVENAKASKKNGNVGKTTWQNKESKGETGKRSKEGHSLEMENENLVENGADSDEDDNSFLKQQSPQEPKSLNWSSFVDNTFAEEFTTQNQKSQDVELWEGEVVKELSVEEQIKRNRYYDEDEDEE
UniProt P43362, sequence (P43362 whole entry, looked up): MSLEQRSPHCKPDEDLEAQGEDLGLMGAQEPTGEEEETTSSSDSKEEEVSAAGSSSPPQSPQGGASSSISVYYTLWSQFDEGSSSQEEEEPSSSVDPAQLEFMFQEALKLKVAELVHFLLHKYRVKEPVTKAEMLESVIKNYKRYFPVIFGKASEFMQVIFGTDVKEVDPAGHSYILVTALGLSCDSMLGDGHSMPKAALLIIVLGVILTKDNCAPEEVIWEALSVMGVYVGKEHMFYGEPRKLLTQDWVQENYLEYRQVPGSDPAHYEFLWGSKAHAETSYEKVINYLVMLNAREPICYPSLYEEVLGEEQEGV
UniProt Q12906, sequence (Q12906 whole entry, looked up): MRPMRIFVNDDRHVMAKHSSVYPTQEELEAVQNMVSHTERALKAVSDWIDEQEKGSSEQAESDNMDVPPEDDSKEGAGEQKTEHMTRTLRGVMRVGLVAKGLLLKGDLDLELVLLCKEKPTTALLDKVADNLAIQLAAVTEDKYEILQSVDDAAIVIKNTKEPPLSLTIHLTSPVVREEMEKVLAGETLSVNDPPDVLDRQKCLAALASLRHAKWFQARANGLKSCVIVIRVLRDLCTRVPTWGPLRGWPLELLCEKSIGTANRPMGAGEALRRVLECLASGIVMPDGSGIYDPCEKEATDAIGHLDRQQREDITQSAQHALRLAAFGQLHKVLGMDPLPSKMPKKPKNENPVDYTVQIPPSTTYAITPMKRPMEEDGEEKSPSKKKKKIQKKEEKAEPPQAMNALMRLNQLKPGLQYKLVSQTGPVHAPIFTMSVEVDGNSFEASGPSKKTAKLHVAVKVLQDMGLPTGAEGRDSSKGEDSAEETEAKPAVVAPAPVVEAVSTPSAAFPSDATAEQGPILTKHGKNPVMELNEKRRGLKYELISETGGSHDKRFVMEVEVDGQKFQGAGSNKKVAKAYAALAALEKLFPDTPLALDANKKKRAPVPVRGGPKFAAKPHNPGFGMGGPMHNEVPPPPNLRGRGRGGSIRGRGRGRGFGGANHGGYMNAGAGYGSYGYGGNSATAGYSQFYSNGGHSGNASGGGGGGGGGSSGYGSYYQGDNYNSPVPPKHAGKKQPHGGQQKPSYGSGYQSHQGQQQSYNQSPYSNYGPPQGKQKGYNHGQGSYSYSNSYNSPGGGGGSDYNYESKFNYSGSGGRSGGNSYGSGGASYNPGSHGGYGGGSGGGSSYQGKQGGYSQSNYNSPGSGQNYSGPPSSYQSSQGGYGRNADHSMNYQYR
UniProt Q96AQ8, sequence (Q96AQ8 whole entry, looked up): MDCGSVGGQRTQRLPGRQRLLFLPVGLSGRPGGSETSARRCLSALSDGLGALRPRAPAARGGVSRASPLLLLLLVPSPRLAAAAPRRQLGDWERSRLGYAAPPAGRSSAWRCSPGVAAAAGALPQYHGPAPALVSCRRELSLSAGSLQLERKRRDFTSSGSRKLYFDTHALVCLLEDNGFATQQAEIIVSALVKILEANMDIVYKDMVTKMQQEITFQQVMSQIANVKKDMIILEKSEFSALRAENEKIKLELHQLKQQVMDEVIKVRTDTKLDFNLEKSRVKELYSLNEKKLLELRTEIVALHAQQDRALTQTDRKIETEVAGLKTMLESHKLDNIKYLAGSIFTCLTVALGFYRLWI
UniProt Q9NVH2, sequence (Q9NVH2 whole entry, looked up): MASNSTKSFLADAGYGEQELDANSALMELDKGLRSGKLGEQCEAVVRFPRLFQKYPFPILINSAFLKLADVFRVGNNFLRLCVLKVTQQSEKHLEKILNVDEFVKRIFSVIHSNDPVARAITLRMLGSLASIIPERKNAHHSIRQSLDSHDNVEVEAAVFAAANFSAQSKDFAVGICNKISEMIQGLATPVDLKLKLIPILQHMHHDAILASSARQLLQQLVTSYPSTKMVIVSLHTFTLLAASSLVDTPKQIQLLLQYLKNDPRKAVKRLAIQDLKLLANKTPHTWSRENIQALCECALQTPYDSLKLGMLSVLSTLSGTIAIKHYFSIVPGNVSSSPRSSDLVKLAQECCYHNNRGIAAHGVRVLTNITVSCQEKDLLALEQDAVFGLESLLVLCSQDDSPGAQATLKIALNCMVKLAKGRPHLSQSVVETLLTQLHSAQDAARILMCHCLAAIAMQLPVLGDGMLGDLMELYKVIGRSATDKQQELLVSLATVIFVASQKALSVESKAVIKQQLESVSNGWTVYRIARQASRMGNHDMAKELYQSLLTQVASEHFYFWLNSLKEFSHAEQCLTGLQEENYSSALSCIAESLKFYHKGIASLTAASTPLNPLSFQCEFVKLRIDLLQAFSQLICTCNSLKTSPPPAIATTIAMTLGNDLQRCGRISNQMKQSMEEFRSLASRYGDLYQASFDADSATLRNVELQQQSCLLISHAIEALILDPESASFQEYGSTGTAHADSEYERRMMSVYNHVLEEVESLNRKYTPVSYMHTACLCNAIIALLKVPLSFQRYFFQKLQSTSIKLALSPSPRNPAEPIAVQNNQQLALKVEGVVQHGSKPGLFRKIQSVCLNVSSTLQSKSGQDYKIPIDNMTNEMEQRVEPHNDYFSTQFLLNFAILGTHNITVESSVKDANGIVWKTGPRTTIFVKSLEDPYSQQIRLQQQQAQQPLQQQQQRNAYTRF
UniProt Q15528, sequence (Q15528 whole entry, looked up): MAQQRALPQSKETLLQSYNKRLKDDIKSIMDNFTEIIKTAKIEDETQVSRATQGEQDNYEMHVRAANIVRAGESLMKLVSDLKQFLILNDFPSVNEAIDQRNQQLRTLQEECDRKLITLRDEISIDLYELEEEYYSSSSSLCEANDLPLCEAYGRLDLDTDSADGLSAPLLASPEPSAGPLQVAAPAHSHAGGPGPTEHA
UniProt O43766, sequence (O43766 whole entry, looked up): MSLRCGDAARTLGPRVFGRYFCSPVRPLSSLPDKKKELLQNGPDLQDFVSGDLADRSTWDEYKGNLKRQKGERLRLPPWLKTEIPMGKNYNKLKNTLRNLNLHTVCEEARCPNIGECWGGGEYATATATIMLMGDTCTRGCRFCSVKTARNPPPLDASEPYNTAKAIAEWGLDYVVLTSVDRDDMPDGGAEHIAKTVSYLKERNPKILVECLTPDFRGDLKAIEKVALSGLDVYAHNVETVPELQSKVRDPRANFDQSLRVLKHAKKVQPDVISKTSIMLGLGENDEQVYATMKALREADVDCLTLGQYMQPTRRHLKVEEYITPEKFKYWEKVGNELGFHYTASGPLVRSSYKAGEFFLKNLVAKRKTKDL
UniProt P01116, sequence (P01116 whole entry, looked up): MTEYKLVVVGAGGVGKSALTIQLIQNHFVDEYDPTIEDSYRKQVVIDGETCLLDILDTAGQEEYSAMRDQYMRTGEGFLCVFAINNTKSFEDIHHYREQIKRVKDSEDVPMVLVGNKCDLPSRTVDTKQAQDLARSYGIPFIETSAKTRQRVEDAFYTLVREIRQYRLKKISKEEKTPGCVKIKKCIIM
UniProt Q13257, sequence (Q13257 whole entry, looked up): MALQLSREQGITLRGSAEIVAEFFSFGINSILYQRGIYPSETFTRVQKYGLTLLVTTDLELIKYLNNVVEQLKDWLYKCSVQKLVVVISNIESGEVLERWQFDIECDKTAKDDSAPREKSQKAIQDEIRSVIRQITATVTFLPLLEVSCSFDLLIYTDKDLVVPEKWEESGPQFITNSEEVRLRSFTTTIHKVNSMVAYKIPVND

| Target | log2 fold change (IRAK-1-4 Inhibitor I) | log2 fold change (ibrutinib) | log2 fold change [1] | log2 fold change (ralimetinib) | log2 fold change [2] | log2 fold change [3] | log2 fold change [4] | log2 fold change (pinometostat) | log2 fold change [5] | log2 fold change [6] |
| --- | --- | --- | --- | --- | --- | --- | --- | --- | --- | --- |
| LIAS (UniProt O43766) | 0.029 | 0.005 | 0.101 | -0.212 | -0.003 | -0.023 | 0.131 | -0.011 | 0.003 | -0.01 |
| MCUR1 (UniProt Q96AQ8) | 0.011 | 0.041 | -0.077 | 0.118 | -0.018 | 0.065 | -0.242 (active) | -0.059 | 0.015 | -0.002 |
| KPNA6 (UniProt O60684) | -0.046 | -0.032 | -0.04 | 0.077 | -0.047 | -0.239 | 0.087 | 0.087 | 0.04 | -0.15 |
| LYN (UniProt P07948) | -0.016 | 0.4 (active) | -0.456 (active) | 0.045 | 0.018 | -0.03 | 0.24 | 0.065 | 0.008 | 0.078 |
| MGST3 (UniProt O14880) | 0.115 | 0.042 | 0.036 | 0.062 | 0.041 | 0.073 | 0.006 | -0.025 | 0.011 | -0.014 |
| IPO7 (UniProt O95373) | 0 | -0.063 | -0.021 | 0.032 | -0.153 | -0.309 (active) | -0.069 | 0.012 | 0 | -0.221 (active) |
| MCU (UniProt Q8NE86) | 0.06 | -0.026 | -0.036 | -0.042 | -0.108 | -0.122 | -0.026 | 0.03 | 0.025 | 0.017 |
| MAPK14 isoform 2 (UniProt Q16539) | -0.011 | 0.001 | 1.01 (active) | 1.48 (active) | -0.096 | -0.218 | -0.089 | -0.141 | -0.152 | -0.013 |
| KDM1A isoform 2 (UniProt O60341) | -0.014 | 0.014 | -0.123 | 0.175 | -0.111 | -0.041 | 0.031 | 0.046 | 0.012 | -0.05 |
| MAPK8 isoform 3 (UniProt P45983) | 0.034 | -0.081 | 0.936 (active) | 0.271 | -0.071 | 0.012 | -0.002 | 0.05 | -0.02 | -0.1 |
| MAGI1 (UniProt Q96QZ7) | 0 | 0.057 | -0.071 | 0.014 | 0.032 | -0.009 | 0.01 | 0.025 | -0.016 | 0.07 |
| MAGEA9 (UniProt P43362) | 0.008 | -0.094 | 0.101 | 0 | 0.031 | -0.256 | 0.087 | 0.009 | 0.057 | -0.49 (active) |
| KIF1B isoform 4 (UniProt O60333) | -0.004 | -0.017 | 0 | -0.029 | -0.063 | 0.002 | 0.002 | 0.061 | -0.057 | -0.024 |
| ILF3 isoform 7 (UniProt Q12906) | -0.098 | 0.014 | 0.172 | 0.067 | 0.086 | 0.338 | 0.001 | 0.134 | 0.006 | 0.218 |
| KRAS isoform 2 (UniProt P01116) | 0.045 | -0.035 | -0.07 | 0.02 | 0.101 | 0.099 | 0.241 (active) | 0.014 | 0.001 | 0.072 |
| MARK2 (UniProt E9PC69) | -0.156 | -0.047 | -2.09 (active) | 0.031 | -0.047 | -0.581 | 0.049 | 0.078 | 0.077 | 0.034 |
| LIMA1 isoform 4 (UniProt Q9UHB6) | -0.031 | 0.033 | -0.267 (active) | 0.011 | 0.114 | 0.206 | -0.03 | 0.006 | 0.079 | 0.049 |
| ME2 (UniProt P23368) | 0.009 | -0.039 | 0.213 | -0.003 | 0.036 | 0.152 | 0.025 | -0.021 | -0.048 | -0.042 |
| KDM3B (UniProt Q7LBC6) | -0.01 | -0.04 | -0.023 | -0.018 | -0.089 | -0.047 | 0.014 | -0.011 | -0.018 | -0.007 |
| IRF3 (UniProt Q14653) | 0.002 | 0.13 | -0.019 | -0.037 | 0 | -0.065 | -0.015 | -0.002 | 0.04 | 0.02 |
| MED22 (UniProt Q15528) | 0.013 | 0.076 | -0.058 | 0.064 | 0.039 | -0.016 | 0.076 | 0.012 | -0.007 | 0.096 |
| IRF2BPL (UniProt Q9H1B7) | 0.031 | 0.038 | 0.008 | 0.013 | -0.18 | 0.076 | 0.063 | -0.206 | 0.044 | 0.093 |
| INPP5B (UniProt P32019) | -0.1 | -0.048 | -0.013 | 0.062 | -0.053 | -0.308 (active) | 0.122 | 0.101 | 0.042 | -0.077 |
| IPO9 (UniProt Q96P70) | 0.024 | -0.082 | 0.113 | 0.01 | -0.079 | -0.039 | -0.068 | 0.012 | -0.025 | 0.447 (active) |
| MCL1 (UniProt Q07820) | 0.052 | 0.095 | -0.036 | 0.175 | -0.054 | -0.234 | 0.295 | -0.186 | 0.091 | -0.117 |
| LTN1 isoform 3 (UniProt O94822) | -0.05 | -0.015 | -0.02 | 0.007 | -0.136 | -0.305 (active) | 0.055 | 0.098 | -0.007 | 0.093 |
| INTS7 (UniProt Q9NVH2) | 0.021 | -0.104 | 0.029 | 0.028 | -0.085 | -0.146 | 0.077 | -0.136 | -0.07 | 0.048 |
| MAD2L1 (UniProt Q13257) | 0 | -0.095 | 0.008 | -0.004 | -0.057 | -0.112 | -0.018 | 0.031 | -0.004 | -0.033 |
| LEMD3 (UniProt Q9Y2U8) | 0.04 | 0.03 | -0.173 | -0.082 | -0.09 | -0.056 | 0.039 | -0.026 | 0.068 | 0.101 |

Reference: the supplement of paper PMC10849652
